# Data taken from ChEMBL document CHEMBL1157539, “Thousands of chemical starting points for antimalarial lead identification” (Nature, 2010).
# Assays:
# Type in all cases: functional
# Plasmodium falciparum [1] = assay: GSK_TCMDC: Inhibition of Plasmodium falciparum 3D7 in whole red blood cells, using parasite LDH activity as an index of growth. Test compounds present at 2uM
# Plasmodium falciparum [2] = assay: GSK_TCMDC: Inhibition of Plasmodium falciparum Dd2 in whole red blood cells, using parasite LDH activity as an index of growth. Test compounds present at 2uM
# HepG2 = assay: GSK_TCMDC: Percent inhibition of human HepG2 cell line. Test compounds present at 10uM.
SMILES,Inhibition (Plasmodium falciparum [1]),Inhibition (Plasmodium falciparum [2]),Inhibition (HepG2)
COc1cccc(C(=O)NCCc2cccc(Cl)c2)c1Oc1ccccc1,97%,90%,28%
Cc1cc(N[C@@H](Cc2ccccc2)C(=O)NCCc2ccccc2)nc(NCCc2ccccc2)n1.O=C(O)C(F)(F)F,100%,57%,0%
Cc1nc2ccc(NC(=O)c3cc(S(=O)(=O)N(C)C)ccc3Cl)cc2s1,91%,77%,20%
O=C(Nc1ccc(-c2ccccc2)cc1)Nc1cccc(Cn2nc(Cl)c(N3CCNCC3)cc2=O)c1.O=C(O)C(F)(F)F,100%,79%,15%
Cc1ccccc1N1CCN(c2ccc(C(=O)Nc3ccccc3)cn2)CC1.O=C(O)C(F)(F)F,95%,69%,44%
COc1ccc2nccc([C@@H](O)CN3CCC(NCc4ccc5nc[nH]c(=O)c5c4)CC3)c2c1.O=C(O)C(=O)O,99%,4%,12%
Cc1cc(C(F)(F)F)nn1-c1ccc(NC(=O)c2ccco2)cc1,94%,93%,14%
Cc1cc(O)nc(NC(=N)NOCCCc2ccccc2)n1,100%,4%,0%
CCCCCCCCc1nc(C)c(Br)c(O)c1Br,96%,95%,2%
CC(NC(=O)c1ccc(O)c(-c2ccc(Cl)c(Cl)c2)c1)C(=O)NCCN1CCOCC1 (stereo not given),87%,7%,2%
CN(C)CCOc1cc(NC(=O)Nc2ccc(-c3ccncc3)c(C(F)(F)F)c2)ccc1Cl,100%,79%,36%
O=C(Nc1ccc2nc3n(c(=O)c2c1)CCCCC3)C(=O)N1CCN(c2ccc(F)cc2)CC1,93%,86%,10%
O=C(Nc1ccc(O)c(-c2nc3ccccc3[nH]2)c1)c1ccc([N+](=O)[O-])cc1,97%,45%,0%
Cc1cc(O)c(-c2ccc(Oc3ccc(F)cc3)cc2)c(C)n1,85%,59%,0%
COC(=O)C(=O)c1c(-c2ccccc2)c(-c2ccc(OC)c(OC)c2)c2c3cc(OC)c(OC)cc3ccn12,97%,89%,2%
O=C(CN(c1cccc(C(F)(F)F)c1)S(=O)(=O)c1ccc(Cl)cc1)NCCC(c1ccccc1)c1ccccc1,94%,50%,14%
Cc1[nH]c2ccc(NS(C)(=O)=O)cc2c1C1CCN(CCC2CCN(C(=O)/C=C/c3ccc(Cl)c(Cl)c3)CC2)CC1,100%,94%,23%
Br.COc1cc(CCON2C(N)=NC(N)=NC2(C)C)cc(OC)c1OC,93%,95%,59%
N=C(N)Nc1nc(-c2cccc(NCCCCCCCCON3C(N)=NC(N)=NC34CCCCC4)c2)cs1.O=C(O)C(F)(F)F,97%,42%,3%
N#Cc1ccc(-c2nc(CO)c(C(=O)NCCCCN3CCC(c4ccc5c(c4OCC(N)=O)CCCC5)CC3)s2)cc1,92%,0%,9%

SMILES,Inhibition (Plasmodium falciparum [1]),Inhibition (Plasmodium falciparum [2]),Inhibition (HepG2)
CN(C)C(CNC(=O)c1cc(-c2ccncc2)c(-c2ccc(Cl)c(O)c2)o1)c1ccccc1.O=C(O)C(F)(F)F (stereo not given),91%,28%,28%
CNCCCNc1ccnc2cc(Cl)ccc12,100%,25%,11%
O=C(Nc1cccc(CN2CCCN(Cc3ccsc3)CC2)c1)c1cc2ccccc2s1.O=C(O)C(F)(F)F,96%,29%,25%
NCC1CCCN1Cc1cccc(-c2ccc(-c3nc4ccccc4[nH]3)s2)c1.O=C(O)C(F)(F)F (stereo not given),99%,66%,16%
Cl.Cn1ncc2c3c(CCN4CCC(NCc5cc6c(cn5)OCCO6)CC4)c(Cl)cnc3ccc21,95%,34%,1%
Cc1ccc2c(N/N=C/c3cccc([N+](=O)[O-])c3)cc(C)nc2c1,100%,97%,33%
O=C(Nc1ccc(CC(=O)N2CCc3cc(Cl)c(N4CCN(C/C=C/c5ccccc5)CC4)cc32)cc1)Nc1cccc([N+](=O)[O-])c1,95%,27%,0%
Cc1occc1C(=O)Nc1nc(-c2ccccn2)nc2ccsc12,98%,98%,68%
CCN(CC)CCN(Cc1ccc(-c2ccc(C(F)(F)F)cc2)cc1)C(=O)Cn1c(SCc2ccc(F)c(F)c2F)nc(=O)c2c1CCC2.O=C(O)C(O)C(O)C(=O)O,91%,96%,100%
O=C(Nc1ccc(C(=O)N(Cc2ccc3c(c2)OCO3)C2CCCC2)cc1)c1cccs1,97%,95%,14%
CN1CCCC(OC(=O)c2ccccc2)C1 (stereo not given),100%,0%,4%
COc1cc(F)c2nccc([C@@H](O)CN3CCC(NCc4nc5cccc(F)c5[nH]4)CC3)c2c1.O=C(O)C(=O)O,99%,5%,11%
CC1N=C(N)N=C(N)N1OCc1ccccc1.Cl (stereo not given),94%,72%,62%
CC(C)C[C@H](NC(=O)c1ccc(F)cc1)C(=O)N[C@H](/C=N/NC(=O)c1ccccc1)CCc1ccccc1,92%,61%,1%
CN(C)CCNCc1cccc(-c2ccc3c(Nc4ccc(F)cc4Cl)ccnc3c2)c1,100%,98%,17%
O=C(Nc1cccc(CN2CCCN(Cc3ncc[nH]3)CC2)c1)c1cc2ccccc2s1.O=C(O)C(F)(F)F,99%,35%,22%
FC(F)(F)c1cccc(CNCC2CCN(Cc3ccc4c(c3)OCO4)CC2)c1.O=C(O)C(F)(F)F,100%,19%,21%
Cc1cccc(Cn2c(Cc3ccccc3)nnc2Sc2ccc([N+](=O)[O-])c(C#N)c2)c1,91%,3%,17%
Cc1cc(N2CCC(NS(=O)(=O)c3ccccc3)CC2)nc(Nc2cccc(C#N)c2)n1.O=C(O)C(F)(F)F,93%,29%,52%
CN1CCN(c2ccc(Nc3nccc(-c4c(-c5cccc(NC(=O)c6c(F)cccc6F)c5)nn5ccccc45)n3)cc2)CC1,98%,98%,86%

SMILES,Inhibition (Plasmodium falciparum [1]),Inhibition (Plasmodium falciparum [2]),Inhibition (HepG2)
Cl.N=c1n(Cc2ccccc2)c2ccccc2n1CC(O)c1ccc(Cl)cc1 (stereo not given),96%,75%,26%
COc1ccc(-c2cccc(NC(=O)c3cccc(C#N)c3)c2)cc1CN1CCC(O)CC1.O=C(O)C(F)(F)F,97%,13%,30%
COc1ccc(NC(=O)Nc2ccc(-c3ccccc3)cc2)cc1Cn1cnc(N2CCCNCC2)cc1=O.O=C(O)C(F)(F)F,100%,38%,24%
COc1ccc(NC(=O)CCNc2ccnc(NCCc3ccc(F)cc3)n2)cc1.O=C(O)C(F)(F)F,94%,5%,4%
Nc1ncc(-c2ccc(F)cc2)cc1-c1nc2ccc(Cl)cc2[nH]1,99%,44%,45%
O=C(Cn1c(CCc2cccc(F)c2F)cc(=O)c2cccnc21)N(CCN1CCCC1)Cc1ccc(-c2ccc(C(F)(F)F)cc2)cc1.O=C(O)C(O)C(O)C(=O)O,99%,64%,48%
CC(Cc1ccc(NC(=O)c2ccc(CNCc3ccccc3)cc2)cc1)N(CCc1cccc(Cl)c1)C(=O)OC(C)(C)C (stereo not given),95%,2%,16%
O=C(/C=C/c1ccc(Cl)c(Cl)c1)NCCCCCN1CCCC(CNS(=O)(=O)c2ccc(F)cc2)C1 (stereo not given),91%,7%,56%
CN(C)CCN(C)Cc1cccc(-c2cccc(NC(=O)c3cccc(C#N)c3)c2)c1.O=C(O)C(F)(F)F,92%,10%,0%
O=C(NC1CCN(c2ncc(C(F)(F)F)cc2Cl)CC1)c1cccs1,84%,65%,15%
CC(C)(CNCc1ccc(F)c(F)c1)c1nc(-c2ccnc(N)n2)c(-c2ccc(Cl)c(O)c2)[nH]1.Cl,99%,79%,41%
CC(CN1CCN(C)CC1)C(=O)Nc1ccc(-c2ccc(-c3nc4cc(C(F)(F)F)ccc4[nH]3)cc2)cc1 (stereo not given),100%,100%,19%
Cc1cc(N/N=C/c2ccccc2[N+](=O)[O-])c2ccccc2n1,100%,100%,10%
COc1cc2nc(SCC(C)C)n(CCCn3ccnc3)c(=N)c2cc1OC,99%,78%,15%
Fc1ccc2[nH]c(-c3ccc(-c4ccc(CNCCN5CCNCC5)cc4)s3)nc2c1.O=C(O)C(F)(F)F,96%,2%,24%
CC1CCCN(Cc2c(O)ccc3c(O)c(-c4nc5ccccc5s4)c(=N)oc23)C1 (stereo not given),100%,99%,20%
Cc1cc(-c2ccc(Cl)cc2)c2c(N)c(C(=O)Nc3ccc(F)cc3)sc2n1,97%,87%,12%
CCC(=O)NC(c1ccco1)c1cc(Cl)c2cccnc2c1O (stereo not given),89%,74%,58%
COc1ccc(CCNC(=O)c2cnc3c(c2)nc(-c2c[nH]c(-c4ccccc4)n2)n3CCc2c[nH]cn2)cc1,96%,70%,16%
CC(=O)Nc1ccc(C(=O)Nc2cccc(-c3cccc(-c4nc5ccccc5[nH]4)c3)c2)cn1,100%,100%,3%
